# From article PMC7862700, “An all-to-all approach to the identification of sequence-specific readers for epigenetic DNA modifications on cytosine”
# Assays:
# Test in all cases: DAPPL (digital affinity profiling via proximity ligation, sequencing); 10 mM Tris-HCl pH 7.5, 50 mM NaCl, 1 mM DTT, 4% glycerol, room temperature, 30 min; GST-TFs on glutathione beads, 16-mer random dsDNA library, 0.1% formaldehyde crosslink after washing; high values mean tight binding
# FEV = target: T1, FEV (Homo sapiens, UniProt Q99581 1-238); settings: protein: recombinant; tags: N-terminal GST; dsDNA, one strand shown
# T1 sequence: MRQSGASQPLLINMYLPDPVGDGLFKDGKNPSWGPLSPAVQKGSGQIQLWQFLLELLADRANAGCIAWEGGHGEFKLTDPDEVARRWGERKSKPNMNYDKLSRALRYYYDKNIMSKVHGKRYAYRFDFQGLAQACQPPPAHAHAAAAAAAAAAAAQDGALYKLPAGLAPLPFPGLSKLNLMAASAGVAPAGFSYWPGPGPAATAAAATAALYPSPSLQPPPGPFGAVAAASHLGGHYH
# Outline: (§1)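 Each value of binding signal is a hexamer's read frequency for a factor divided by the same hexamer's frequency in the tag-only sample. Barcoded, bead-captured GST fusions of human transcription factors made in yeast were pooled with that sample and incubated with 200 nmole of a random double-stranded 16-mer DNA library in Tris/NaCl/DTT/glycerol buffer at room temperature for 30 min. Washing, 0.1% formaldehyde crosslinking, proximity ligation, PCR and Illumina NextSeq500 sequencing followed.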
# ETV5 = ETV5 (Homo sapiens, UniProt P41161 1-510); settings: protein: recombinant; tags: N-terminal GST; dsDNA, one strand shown
# Outline: as §1
# HSF1 = HSF1 (Homo sapiens, UniProt Q00613 1-529); settings: protein: recombinant; tags: N-terminal GST; chain copies: 3; dsDNA, one strand shown
# Outline: as §1
# SPIC = target: T2, SPIC (Homo sapiens, UniProt Q8N5J4 1-248); settings: protein: recombinant; tags: N-terminal GST; dsDNA, one strand shown
# T2 sequence: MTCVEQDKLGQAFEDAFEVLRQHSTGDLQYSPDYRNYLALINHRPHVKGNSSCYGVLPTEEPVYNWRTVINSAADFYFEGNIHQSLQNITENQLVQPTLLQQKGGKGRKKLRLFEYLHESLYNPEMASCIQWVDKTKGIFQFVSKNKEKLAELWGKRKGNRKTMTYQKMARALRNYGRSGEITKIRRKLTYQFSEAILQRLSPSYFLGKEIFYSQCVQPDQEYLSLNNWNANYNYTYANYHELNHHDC
# Outline: as §1
# ELF4 = ELF4 (Homo sapiens, UniProt Q99607 1-663); settings: protein: recombinant; tags: N-terminal GST; dsDNA, one strand shown
# Outline: as §1
# ELK4 = target: T3, ELK4 (Homo sapiens, UniProt P28324-2 1-405); settings: protein: recombinant; tags: N-terminal GST; dsDNA, one strand shown
# T3 sequence: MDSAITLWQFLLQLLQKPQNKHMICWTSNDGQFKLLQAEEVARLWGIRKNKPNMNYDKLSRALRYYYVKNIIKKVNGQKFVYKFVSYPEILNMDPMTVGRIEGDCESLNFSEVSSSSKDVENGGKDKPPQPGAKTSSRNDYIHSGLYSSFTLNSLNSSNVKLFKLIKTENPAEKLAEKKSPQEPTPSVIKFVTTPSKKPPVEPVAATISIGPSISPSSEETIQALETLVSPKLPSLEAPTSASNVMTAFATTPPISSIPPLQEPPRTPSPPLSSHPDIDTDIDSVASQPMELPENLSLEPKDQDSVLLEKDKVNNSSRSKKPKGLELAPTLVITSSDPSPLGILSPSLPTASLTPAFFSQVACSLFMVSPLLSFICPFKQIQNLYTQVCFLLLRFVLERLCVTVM
# Outline: as §1
# ETV2 = target: T4, ETV2 (Homo sapiens, UniProt O00321 1-342); settings: protein: recombinant; tags: N-terminal GST; dsDNA, one strand shown
# T4 sequence: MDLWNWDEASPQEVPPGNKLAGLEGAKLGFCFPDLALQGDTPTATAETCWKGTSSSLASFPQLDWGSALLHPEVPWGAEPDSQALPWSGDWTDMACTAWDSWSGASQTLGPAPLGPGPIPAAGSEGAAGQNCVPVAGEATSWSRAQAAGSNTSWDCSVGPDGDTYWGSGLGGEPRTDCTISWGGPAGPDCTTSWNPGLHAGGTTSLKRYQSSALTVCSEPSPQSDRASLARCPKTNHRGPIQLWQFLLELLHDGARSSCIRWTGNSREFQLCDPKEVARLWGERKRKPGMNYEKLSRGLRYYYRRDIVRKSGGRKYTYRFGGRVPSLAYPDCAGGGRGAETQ
# Outline: as §1
# ELF3 = target: T5, ELF3 (Homo sapiens, UniProt P78545 1-371); settings: protein: recombinant; tags: N-terminal GST; dsDNA, one strand shown
# T5 sequence: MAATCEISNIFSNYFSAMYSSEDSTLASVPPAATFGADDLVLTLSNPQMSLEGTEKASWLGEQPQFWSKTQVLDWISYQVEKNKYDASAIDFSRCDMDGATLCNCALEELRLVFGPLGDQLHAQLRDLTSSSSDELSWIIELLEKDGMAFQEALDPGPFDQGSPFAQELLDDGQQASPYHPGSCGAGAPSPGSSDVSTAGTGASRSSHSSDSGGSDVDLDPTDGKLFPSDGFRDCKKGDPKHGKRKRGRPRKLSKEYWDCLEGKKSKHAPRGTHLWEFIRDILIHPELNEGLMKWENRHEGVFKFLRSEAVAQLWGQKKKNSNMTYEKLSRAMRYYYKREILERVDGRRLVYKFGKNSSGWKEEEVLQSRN
# Outline: as §1
# CRX = CRX (Homo sapiens, UniProt O43186 1-299); settings: protein: recombinant; tags: N-terminal GST; dsDNA, one strand shown
# Outline: as §1
# ETV1 = ETV1 (Homo sapiens, UniProt P50549 1-477); settings: protein: recombinant; tags: N-terminal GST; dsDNA, one strand shown
# Outline: as §1
# ERF = target: T6, ERF (Homo sapiens, UniProt P50548 1-548); settings: protein: recombinant; tags: N-terminal GST; dsDNA, one strand shown
# T6 sequence: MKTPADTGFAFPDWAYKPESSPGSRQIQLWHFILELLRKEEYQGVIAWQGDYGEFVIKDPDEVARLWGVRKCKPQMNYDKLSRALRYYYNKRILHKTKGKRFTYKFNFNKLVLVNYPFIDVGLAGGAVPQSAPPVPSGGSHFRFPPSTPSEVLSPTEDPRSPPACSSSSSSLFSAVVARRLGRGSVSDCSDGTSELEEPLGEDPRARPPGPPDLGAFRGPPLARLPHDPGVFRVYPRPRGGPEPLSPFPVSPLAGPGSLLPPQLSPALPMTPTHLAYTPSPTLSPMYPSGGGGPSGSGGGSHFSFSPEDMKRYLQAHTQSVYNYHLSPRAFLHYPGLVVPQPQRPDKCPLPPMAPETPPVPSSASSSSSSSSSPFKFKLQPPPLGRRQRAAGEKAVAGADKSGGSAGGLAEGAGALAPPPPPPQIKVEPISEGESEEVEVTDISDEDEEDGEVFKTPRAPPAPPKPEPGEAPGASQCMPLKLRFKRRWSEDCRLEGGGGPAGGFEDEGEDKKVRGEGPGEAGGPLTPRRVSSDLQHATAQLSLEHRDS
# Outline: as §1
# ETV3L = target: T7, ETV3L (Homo sapiens, UniProt Q6ZN32 1-361); settings: protein: recombinant; tags: N-terminal GST; dsDNA, one strand shown
# T7 sequence: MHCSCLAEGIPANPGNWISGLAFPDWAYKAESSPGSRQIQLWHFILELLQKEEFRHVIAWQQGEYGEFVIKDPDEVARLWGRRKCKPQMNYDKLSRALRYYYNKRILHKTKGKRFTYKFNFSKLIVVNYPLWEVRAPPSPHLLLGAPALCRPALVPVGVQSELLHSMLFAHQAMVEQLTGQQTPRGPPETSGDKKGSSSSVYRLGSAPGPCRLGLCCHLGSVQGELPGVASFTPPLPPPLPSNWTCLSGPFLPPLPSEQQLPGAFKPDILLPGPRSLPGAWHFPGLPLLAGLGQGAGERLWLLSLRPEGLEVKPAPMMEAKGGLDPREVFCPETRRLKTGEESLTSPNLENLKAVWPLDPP
# Outline: as §1
# ETS2 = target: T8, ETS2 (Homo sapiens, UniProt P15036 1-469); settings: protein: recombinant; tags: N-terminal GST; dsDNA, one strand shown
# T8 sequence: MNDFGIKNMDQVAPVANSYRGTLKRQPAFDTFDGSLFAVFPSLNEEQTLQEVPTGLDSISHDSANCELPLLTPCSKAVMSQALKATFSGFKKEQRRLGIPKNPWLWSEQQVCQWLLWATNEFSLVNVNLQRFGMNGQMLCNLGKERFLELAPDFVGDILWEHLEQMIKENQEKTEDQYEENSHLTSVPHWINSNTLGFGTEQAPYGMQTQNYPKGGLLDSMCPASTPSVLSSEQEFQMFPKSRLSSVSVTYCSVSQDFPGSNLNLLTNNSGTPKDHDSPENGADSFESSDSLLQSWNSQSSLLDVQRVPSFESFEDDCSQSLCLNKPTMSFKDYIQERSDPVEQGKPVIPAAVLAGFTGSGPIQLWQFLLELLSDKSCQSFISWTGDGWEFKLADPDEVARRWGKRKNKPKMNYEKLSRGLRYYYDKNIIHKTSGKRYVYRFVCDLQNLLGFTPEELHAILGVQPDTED
# Outline: as §1
# SPDEF = target: T9, SPDEF (Homo sapiens, UniProt O95238 1-335); settings: protein: recombinant; tags: N-terminal GST; dsDNA, one strand shown
# T9 sequence: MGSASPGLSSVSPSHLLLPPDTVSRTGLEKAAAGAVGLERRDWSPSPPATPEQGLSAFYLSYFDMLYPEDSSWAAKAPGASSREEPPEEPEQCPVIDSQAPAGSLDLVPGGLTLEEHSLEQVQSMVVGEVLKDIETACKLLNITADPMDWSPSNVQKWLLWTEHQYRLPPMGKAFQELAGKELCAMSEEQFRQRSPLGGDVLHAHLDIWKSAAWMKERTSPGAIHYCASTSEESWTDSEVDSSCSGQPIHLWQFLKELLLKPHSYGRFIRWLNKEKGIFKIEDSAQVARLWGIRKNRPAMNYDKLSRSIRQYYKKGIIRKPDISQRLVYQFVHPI
# Outline: as §1
# ETV7 = target: T10, ETV7 (Homo sapiens, UniProt Q9Y603 1-341); settings: protein: recombinant; tags: N-terminal GST; dsDNA, one strand shown
# T10 sequence: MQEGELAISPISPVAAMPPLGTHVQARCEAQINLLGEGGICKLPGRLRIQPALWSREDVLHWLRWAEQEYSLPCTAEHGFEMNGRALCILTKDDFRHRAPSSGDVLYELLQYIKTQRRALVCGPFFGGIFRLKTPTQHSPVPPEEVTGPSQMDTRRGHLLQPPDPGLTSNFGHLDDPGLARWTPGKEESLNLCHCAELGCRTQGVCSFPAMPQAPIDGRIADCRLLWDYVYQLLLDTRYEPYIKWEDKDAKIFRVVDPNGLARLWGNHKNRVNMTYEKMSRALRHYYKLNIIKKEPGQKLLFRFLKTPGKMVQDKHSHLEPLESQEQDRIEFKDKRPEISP
# Outline: as §1
# ELF5 = target: T11, ELF5 (Homo sapiens, UniProt Q9UKW6-2 1-255); settings: protein: recombinant; tags: N-terminal GST; dsDNA, one strand shown
# T11 sequence: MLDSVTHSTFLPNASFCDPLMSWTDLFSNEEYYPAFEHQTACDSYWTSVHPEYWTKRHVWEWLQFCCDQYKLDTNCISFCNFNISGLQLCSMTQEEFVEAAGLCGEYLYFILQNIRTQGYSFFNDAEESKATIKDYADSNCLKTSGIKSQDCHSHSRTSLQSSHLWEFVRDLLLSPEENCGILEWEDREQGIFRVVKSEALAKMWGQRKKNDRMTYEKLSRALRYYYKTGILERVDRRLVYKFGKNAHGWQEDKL
# Outline: as §1
# ETV3 = target: T12, ETV3 (Homo sapiens, UniProt P41162-2 1-143); settings: protein: recombinant; tags: N-terminal GST; dsDNA, one strand shown
# T12 sequence: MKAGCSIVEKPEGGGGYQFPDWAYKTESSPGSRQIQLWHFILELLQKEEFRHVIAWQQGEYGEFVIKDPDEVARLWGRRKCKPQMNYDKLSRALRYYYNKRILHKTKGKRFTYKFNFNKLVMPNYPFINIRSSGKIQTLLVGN
# Outline: as §1
# ETV6 = ETV6 (Homo sapiens, UniProt P41212 1-452); settings: protein: recombinant; tags: N-terminal GST; dsDNA, one strand shown
# Outline: as §1
# Chain of HSF1 (Q00613 whole entry): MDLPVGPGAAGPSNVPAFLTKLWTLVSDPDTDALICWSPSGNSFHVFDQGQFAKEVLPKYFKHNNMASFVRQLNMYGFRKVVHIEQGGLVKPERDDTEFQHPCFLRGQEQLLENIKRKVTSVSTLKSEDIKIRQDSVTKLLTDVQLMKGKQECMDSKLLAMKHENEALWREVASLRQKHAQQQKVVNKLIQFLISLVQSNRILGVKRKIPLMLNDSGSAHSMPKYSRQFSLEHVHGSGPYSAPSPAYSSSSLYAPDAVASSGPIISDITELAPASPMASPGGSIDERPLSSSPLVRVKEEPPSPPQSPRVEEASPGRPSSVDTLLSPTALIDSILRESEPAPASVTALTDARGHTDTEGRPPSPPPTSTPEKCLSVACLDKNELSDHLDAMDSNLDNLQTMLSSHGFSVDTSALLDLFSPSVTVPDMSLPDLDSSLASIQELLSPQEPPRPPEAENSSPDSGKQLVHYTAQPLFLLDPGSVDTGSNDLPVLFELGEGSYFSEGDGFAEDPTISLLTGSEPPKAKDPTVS
# Chain of ETV1 (P50549 whole entry): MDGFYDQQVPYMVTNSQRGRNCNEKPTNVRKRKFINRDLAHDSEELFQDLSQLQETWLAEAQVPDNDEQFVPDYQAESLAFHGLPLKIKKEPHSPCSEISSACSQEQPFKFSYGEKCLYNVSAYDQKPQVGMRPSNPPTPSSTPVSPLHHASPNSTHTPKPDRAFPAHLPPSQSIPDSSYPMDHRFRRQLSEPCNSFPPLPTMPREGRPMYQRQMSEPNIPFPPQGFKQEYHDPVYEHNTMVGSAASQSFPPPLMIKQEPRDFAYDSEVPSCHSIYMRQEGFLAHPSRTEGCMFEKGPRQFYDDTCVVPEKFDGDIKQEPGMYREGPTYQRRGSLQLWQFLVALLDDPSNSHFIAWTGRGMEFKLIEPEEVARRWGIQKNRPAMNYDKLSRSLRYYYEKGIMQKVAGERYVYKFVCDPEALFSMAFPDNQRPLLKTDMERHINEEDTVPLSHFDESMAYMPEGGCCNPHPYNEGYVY
# Chain of ELF4 (Q99607 whole entry): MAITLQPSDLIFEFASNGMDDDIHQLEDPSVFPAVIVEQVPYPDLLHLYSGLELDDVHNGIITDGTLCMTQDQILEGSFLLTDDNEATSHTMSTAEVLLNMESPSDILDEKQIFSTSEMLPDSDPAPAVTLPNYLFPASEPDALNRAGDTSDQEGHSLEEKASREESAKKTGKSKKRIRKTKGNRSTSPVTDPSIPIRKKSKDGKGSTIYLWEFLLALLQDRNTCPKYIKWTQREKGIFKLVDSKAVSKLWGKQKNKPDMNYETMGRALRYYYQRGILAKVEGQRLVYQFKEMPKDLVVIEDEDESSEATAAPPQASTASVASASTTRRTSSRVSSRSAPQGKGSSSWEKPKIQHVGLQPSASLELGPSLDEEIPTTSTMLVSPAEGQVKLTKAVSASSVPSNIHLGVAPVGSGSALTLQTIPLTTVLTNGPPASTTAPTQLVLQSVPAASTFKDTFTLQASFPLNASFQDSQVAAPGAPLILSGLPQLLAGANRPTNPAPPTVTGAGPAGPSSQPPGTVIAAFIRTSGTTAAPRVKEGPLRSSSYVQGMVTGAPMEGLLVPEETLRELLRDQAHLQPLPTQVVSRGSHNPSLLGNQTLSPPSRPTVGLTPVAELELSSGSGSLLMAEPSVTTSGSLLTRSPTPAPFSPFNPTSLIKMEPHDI
# Chain of ETV5 (P41161 whole entry): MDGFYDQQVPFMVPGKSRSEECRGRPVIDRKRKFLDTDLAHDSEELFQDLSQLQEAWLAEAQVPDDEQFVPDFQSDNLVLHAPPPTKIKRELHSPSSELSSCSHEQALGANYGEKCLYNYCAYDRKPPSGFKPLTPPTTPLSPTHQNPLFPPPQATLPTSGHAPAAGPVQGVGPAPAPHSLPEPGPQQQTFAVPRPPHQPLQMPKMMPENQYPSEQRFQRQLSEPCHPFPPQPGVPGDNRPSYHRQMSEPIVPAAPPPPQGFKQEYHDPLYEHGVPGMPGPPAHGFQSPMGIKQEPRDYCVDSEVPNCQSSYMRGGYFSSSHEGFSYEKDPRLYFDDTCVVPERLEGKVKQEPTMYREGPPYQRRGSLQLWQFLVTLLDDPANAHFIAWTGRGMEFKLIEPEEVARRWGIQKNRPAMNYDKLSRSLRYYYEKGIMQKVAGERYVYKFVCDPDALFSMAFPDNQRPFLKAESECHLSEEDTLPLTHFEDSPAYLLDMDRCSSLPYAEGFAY
# Chain of CRX (O43186 whole entry): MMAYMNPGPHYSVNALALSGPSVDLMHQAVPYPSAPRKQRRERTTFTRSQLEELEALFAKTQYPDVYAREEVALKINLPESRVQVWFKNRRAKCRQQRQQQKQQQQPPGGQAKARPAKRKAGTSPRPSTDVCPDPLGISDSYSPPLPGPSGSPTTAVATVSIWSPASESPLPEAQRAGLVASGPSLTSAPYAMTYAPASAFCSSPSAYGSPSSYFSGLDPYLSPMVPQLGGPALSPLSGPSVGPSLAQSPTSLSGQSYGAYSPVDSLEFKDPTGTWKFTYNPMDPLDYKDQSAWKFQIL
# Chain of ETV6 (P41212 whole entry): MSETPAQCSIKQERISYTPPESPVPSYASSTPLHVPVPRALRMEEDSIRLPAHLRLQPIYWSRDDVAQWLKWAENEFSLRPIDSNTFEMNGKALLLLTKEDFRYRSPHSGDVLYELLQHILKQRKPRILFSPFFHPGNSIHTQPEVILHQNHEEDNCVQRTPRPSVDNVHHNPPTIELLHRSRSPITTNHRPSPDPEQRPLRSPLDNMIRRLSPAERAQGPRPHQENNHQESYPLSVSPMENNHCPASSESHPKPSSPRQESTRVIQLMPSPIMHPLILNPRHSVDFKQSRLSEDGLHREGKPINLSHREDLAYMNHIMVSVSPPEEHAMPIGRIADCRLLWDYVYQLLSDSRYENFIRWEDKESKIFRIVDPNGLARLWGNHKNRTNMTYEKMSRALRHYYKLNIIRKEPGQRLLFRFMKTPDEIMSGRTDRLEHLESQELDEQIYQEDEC
sequence,measurement,setting,value
TATTGT,binding signal,FEV,"1.26 fold enrichment (6-mer frequency, TF over GST control)"
same,binding signal,ETV5,"1.33 fold enrichment (6-mer frequency, TF over GST control)"
same,binding signal,HSF1,"1.27 fold enrichment (6-mer frequency, TF over GST control)"
same,binding signal,SPIC,"1.45 fold enrichment (6-mer frequency, TF over GST control)"
same,binding signal,ELF4,"1.24 fold enrichment (6-mer frequency, TF over GST control)"
same,binding signal,ELK4,"1.36 fold enrichment (6-mer frequency, TF over GST control)"
same,binding signal,ETV2,"1.32 fold enrichment (6-mer frequency, TF over GST control)"
same,binding signal,ELF3,"1.23 fold enrichment (6-mer frequency, TF over GST control)"
same,binding signal,CRX,"1.47 fold enrichment (6-mer frequency, TF over GST control)"
same,binding signal,ETV1,"1.25 fold enrichment (6-mer frequency, TF over GST control)"
same,binding signal,ERF,"1.44 fold enrichment (6-mer frequency, TF over GST control)"
same,binding signal,ETV3L,"1.32 fold enrichment (6-mer frequency, TF over GST control)"
same,binding signal,ETS2,"1.37 fold enrichment (6-mer frequency, TF over GST control)"
same,binding signal,SPDEF,"1.3 fold enrichment (6-mer frequency, TF over GST control)"
same,binding signal,ETV7,"1.35 fold enrichment (6-mer frequency, TF over GST control)"
same,binding signal,ELF5,"1.23 fold enrichment (6-mer frequency, TF over GST control)"
same,binding signal,ETV3,"1.34 fold enrichment (6-mer frequency, TF over GST control)"
same,binding signal,ETV6,"1.33 fold enrichment (6-mer frequency, TF over GST control)"
